Results filed as inconclusive are left out. Calls of active or inactive are those of the source. Unless noted, the call rests on the fitted dose curve; in most records, active means well fitted curve in the direction sought with a large enough effect in the repeat runs; inconclusive means weak or mixed curves; inactive means no such curve, though single readings can be large; an effect the other way counts as inactive or inconclusive.
Assays:
[1] = qHTS assay to identify small molecule agonists of the AP-1 signaling pathway - cell viability counter screen (AID 1159525; calls by dose curve; further: nearly all actives have a fitted effect of over 55% in size; further: potency means the concentration at half of the fitted maximal effect)
How it was run: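 Intracellular ATP by Cell Titer Glo luminescence (30 min, RT) in the same ME-180 AP-1-bla wells after the 5 h compound exposure at 37 °C. Normalised to tetra n-octyl ammonium bromide and DMSO controls.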

[2] = qHTS assay to identify small molecule agonists of the estrogen related receptor signaling pathway with the pleiotropic PPARgamma coactivator (PGC) from Tox21 10K library (AID 1224842); further: nearly all actives have a fitted effect of over 15% in size
How it was run: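 Luminescence from One-Glo (30 min, room temperature) measured after PGC/ERR cells had 18 h at 37 C with pinned compound (23 nL in DMSO). Cells had been seeded at 2,000 per well and pre-incubated 6 h.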

[3] = A CellTox Green Cytotoxicity Assay to monitor cytotoxicity in HEK293 cells - 40 hour (AID 1224871); further: potency means the concentration at half of the fitted maximal effect; nearly all actives have a fitted effect of over 45% in size
How it was run: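 Real-time, in one plate: 600 HEK293 cells/well with dead-cell DNA dye, pinned compound after 5 h, 37 C incubation over 40 h; viable cells give no appreciable fluorescence.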

[4] = A CellTox Green Cytotoxicity Assay to monitor cytotoxicity in HepG2 cells - 16 hour (AID 1224876); further: nearly all actives have a fitted effect of over 45% in size; further: potency means the concentration at half of the fitted maximal effect
How it was run: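 Cytotoxicity was tracked as dead-cell DNA fluorescence in HepG2 cells treated with test compounds at 37 C; each time-point value comes from one kinetic series spanning 0, 8, 16, 24, 32 and 40 h.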

[5] = qHTS RealTime-Glo MT Cell Viability Assay in HepG2 cells - 32 hour (AID 1224877); further: nearly all actives have a fitted effect of over 55% in size; further: potency means the concentration at half of the fitted maximal effect
How it was run: (§1)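 Tox21 10K library screened in qHTS format on HepG2 cells carrying RealTime-Glo reagents. Compounds were added after a 5 h preincubation, and the luminescent signal from continuous culture was measured repeatedly during 40 h treatment.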

[6] = qHTS RealTime-Glo MT Cell Viability Assay in HEK293 cells - 0 hour (AID 1224880); further: top concentration of the series differs between compounds; nearly all actives have a fitted effect of over 45% in size
How it was run: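 Kinetic, non-lysing viability readout. Seed HEK293 (600/well) with reagent, incubate 5 h at 37 C/5% CO2, pin 23 nL compound in DMSO, incubate at 37 C, read luminescence at 0, 8, 16, 24, 32, 40 h.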

[7] = qHTS RealTime-Glo MT Cell Viability Assay in HepG2 cells - 0 hour (AID 1224889); further: nearly all actives have a fitted effect of over 50% in size
How it was run: as §1

[8] = qHTS assay to identify small molecule antagonists of the androgen receptor (AR) signaling pathway using the MDA cell line in the presence of 0.5 nM R1881 - cell viability counter screen (AID 1259242); further: nearly all actives have a fitted effect of over 45% in size
How it was run: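 Cells seeded at 3,000/well and allowed 5 hr at 37C, 0% CO2 before compound transfer and R1881 (0.5 nM final) addition; 16 hr later, live-cell protease fluorescence indicated cytotoxicity.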

[9] = qHTS assay to identify small molecule agonists of the sonic hedgehog signaling (Shh) pathway - cell viability counter screen (AID 1259366); further: potency means the concentration at half of the fitted maximal effect; nearly all actives have a fitted effect of over 50% in size
How it was run: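 CellTiter-Fluor fluorescence read-out, 1 hr at 37C, added after 23hr compound exposure. Cells: 3T3 Gli1-Luc, an NIH/3T3 clone with stably integrated Gli1-Luc reporter, plated 4hr before compound.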

[10] = qHTS assay to identify small molecule antagonists of the sonic hedgehog signaling (Shh) pathway (AID 1259369; calls by dose curve)
How it was run: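 Read-out is luminescence from a firefly luciferase gene controlled by the Gli1 response element, in 3T3Gli1-Luc cells pre-incubated 4hr then exposed to compounds and conditioned medium for 24hr.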

[11] = biological target: Estrogen receptor (Homo sapiens) (UniProt P03372); assay: qHTS assay to identify small molecule agonists of the estrogen receptor alpha (ER-alpha) signaling pathway in the presence of an antagonist (AID 1259383; calls by dose curve; further: top concentration of the series differs between compounds; nearly all actives have a fitted effect of over 15% in size)
Chain of Estrogen receptor (Homo sapiens) (P03372 whole entry, looked up): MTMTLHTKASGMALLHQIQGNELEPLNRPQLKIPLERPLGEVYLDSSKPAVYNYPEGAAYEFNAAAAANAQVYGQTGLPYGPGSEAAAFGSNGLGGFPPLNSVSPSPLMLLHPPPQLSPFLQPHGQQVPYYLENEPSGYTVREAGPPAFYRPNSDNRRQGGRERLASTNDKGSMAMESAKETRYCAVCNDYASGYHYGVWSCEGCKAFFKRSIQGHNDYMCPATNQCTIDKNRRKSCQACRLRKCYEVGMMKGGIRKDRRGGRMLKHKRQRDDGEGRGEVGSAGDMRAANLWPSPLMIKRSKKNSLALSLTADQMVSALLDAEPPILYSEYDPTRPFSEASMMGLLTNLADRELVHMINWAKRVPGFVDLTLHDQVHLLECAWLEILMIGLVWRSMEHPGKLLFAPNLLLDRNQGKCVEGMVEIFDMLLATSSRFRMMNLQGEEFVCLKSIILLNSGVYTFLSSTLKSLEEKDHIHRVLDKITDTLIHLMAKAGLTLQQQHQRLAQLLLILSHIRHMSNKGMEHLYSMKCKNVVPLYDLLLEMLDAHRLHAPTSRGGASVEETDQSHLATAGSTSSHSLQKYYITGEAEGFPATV
How it was run: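 Luminescent ERE-luciferase reporter, VM7Luc4E2 cells (endogenous ER-alpha); 10.0nM ICI-182,780 final; 15-point compound titration; 22hr at 37C; ONE-Glo, 30min RT.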

[12] = qHTS assay to identify small molecule agonists of the estrogen receptor alpha (ER-alpha) signaling pathway in the presence of an antagonist - cell viability counter screen (AID 1259386);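 further: series mostly up to about 92 µM; cells exposed to compounds for 22 h at 37 °C before the viability read; nearly all actives have a fitted effect of over 30% in size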
How it was run: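 Using estrogen-depleted VM7Luc4E2 cells, the 15-concentration compound series was applied together with 10.0nM ICI-182,780 and incubated 22hr at 37C/5% CO2. Cell viability was then scored by CellTiter-Fluor.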

[13] = qHTS assay to identify small molecule antagonists of the TGF-beta/Smad signaling pathway - cell viability counter screen (AID 1346824); further: nearly all actives have a fitted effect of over 50% in size
How it was run: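 Cytotoxicity counter-screen run in the same wells as the beta-lactamase Smad reporter read: CellTiter-Glo luminescence after 30 min at room temperature. HEK 293T SBE-bla cells had 5 hr compound exposure at 37 C with TGF-beta1 (0.25 ng/mL stock).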

[14] = qHTS assay to identify small molecule agonists of the TGF-beta/Smad signaling pathway - cell viability counter screen (AID 1346829)
How it was run: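 HEK 293T SBE-bla line, 5 hr compound exposure at 37 C, multiplexed CellTiter-Glo viability read by luminescence.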

[15] = biological target: Cytochrome P450 2C19 (Homo sapiens) (UniProt P33261); assay: Cytochrome P450 Family 2 Subfamily C Member 19 (CYP2C19) small molecule antagonists: luciferase reporter qHTS assay (AID 1671197); further: nearly all actives have a fitted effect of over 65% in size; further: potency means the concentration at half of the fitted maximal effect
Chain of Cytochrome P450 2C19 (Homo sapiens) (P33261 whole entry, looked up): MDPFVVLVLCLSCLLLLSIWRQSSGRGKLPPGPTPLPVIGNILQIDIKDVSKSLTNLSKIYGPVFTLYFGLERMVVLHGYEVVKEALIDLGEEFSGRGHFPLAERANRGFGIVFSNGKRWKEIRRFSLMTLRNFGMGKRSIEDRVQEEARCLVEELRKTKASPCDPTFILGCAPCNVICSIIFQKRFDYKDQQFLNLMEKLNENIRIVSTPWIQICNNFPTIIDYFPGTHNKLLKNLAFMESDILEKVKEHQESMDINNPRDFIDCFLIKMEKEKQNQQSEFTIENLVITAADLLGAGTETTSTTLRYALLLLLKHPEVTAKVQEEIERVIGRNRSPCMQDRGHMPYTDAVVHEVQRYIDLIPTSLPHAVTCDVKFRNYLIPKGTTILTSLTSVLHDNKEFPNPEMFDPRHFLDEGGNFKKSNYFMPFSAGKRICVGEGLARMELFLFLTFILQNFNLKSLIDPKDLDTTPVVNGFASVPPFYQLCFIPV
How it was run: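 First, compounds are pinned into enzyme-substrate mix and held 10 min at room temperature. Second, NADPH regeneration solution is added and plates incubate 1 h at 37C. Third, detection reagent is added and luminescence read after 20 min.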

Aromatase (Homo sapiens) = Aromatase (Homo sapiens) (UniProt P11511); assay: qHTS assay to identify aromatase inhibitors (AID 743083); further: potency means the concentration at half of the fitted maximal effect; nearly all actives have a fitted effect of over 55% in size
Chain of Aromatase (Homo sapiens) (P11511 whole entry, looked up): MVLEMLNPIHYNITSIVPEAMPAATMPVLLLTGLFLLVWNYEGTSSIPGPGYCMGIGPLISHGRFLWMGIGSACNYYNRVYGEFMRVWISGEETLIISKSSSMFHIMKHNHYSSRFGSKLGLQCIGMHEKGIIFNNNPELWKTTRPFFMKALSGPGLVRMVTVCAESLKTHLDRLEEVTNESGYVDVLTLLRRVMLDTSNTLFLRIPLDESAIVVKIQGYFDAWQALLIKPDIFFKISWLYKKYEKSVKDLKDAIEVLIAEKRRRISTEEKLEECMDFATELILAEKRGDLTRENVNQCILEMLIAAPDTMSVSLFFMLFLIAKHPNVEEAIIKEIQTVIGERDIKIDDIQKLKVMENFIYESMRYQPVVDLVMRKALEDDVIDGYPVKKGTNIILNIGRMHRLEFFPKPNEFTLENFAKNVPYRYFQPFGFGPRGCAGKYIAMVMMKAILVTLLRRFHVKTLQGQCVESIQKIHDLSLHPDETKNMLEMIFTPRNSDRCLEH

[16] = biological target: Nuclear receptor subfamily 1 group I member 3 (Homo sapiens) (UniProt Q14994); assay: qHTS assay to identify small molecule antagonists of the constitutive androstane receptor (CAR) signaling pathway (AID 1224838); further: potency means the concentration at half of the fitted maximal effect; nearly all actives have a fitted effect of over 40% in size
Chain of Nuclear receptor subfamily 1 group I member 3 (Homo sapiens) (Q14994 whole entry, looked up): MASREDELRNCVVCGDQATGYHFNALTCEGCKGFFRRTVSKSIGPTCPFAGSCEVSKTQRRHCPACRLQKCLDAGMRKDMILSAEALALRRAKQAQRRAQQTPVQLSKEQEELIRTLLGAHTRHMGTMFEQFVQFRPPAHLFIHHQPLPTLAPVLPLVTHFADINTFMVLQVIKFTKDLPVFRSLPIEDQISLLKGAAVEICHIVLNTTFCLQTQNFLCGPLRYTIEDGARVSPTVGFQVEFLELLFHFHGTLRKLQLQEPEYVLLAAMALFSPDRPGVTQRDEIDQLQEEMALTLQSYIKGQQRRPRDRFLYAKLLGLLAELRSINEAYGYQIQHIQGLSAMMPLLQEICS
How it was run: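 Inhibition of CITCO-driven (50 nM final) CYP2B6 reporter expression is measured in HepG2 cells stably carrying hCAR. Fifteen compound concentrations are applied for 24 h at 37 C, followed by luciferase luminescence.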

[17] = qHTS assay to identify small molecule agonists or antagonists of the thyroid stimulating hormone receptor (TSHR) signaling pathway - wild type cell line counter screen (AID 1259384; calls by dose curve)
How it was run: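 Counter screen in untransfected Hek293: compounds (15-point titration, triplicate) plus phosphodiesterase inhibitor Ro20-1724 added after 18 h plating; 30 min RT. Intracellular cAMP via competitive d2/cryptate immunoassay, 1 h incubation.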

[18] = qHTS assay to identify small molecule agonists of the TGF-beta/Smad signaling pathway (AID 1346859; active means well fitted activation curve with a large enough effect in the signal ratio in the repeat runs, not every such curve was filed as active; the % refers to the signal ratio; further: series mostly up to about 77 µM)
How it was run: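 Read-out: fluorescence at 460 and 530 nm (405 nm excitation) after a 2 hr room-temperature incubation with beta-lactamase FRET substrate. SBE-bla HEK 293T cells had been treated with test compounds for 5 hr at 37 C.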

[19] = biological target: Voltage-gated inwardly rectifying potassium channel KCNH2 (Homo sapiens) (UniProt Q12809); assay: Human Ether-a-go-go-Related Gene (hERG) channel small molecule antagonists: fluorescence cell-based qHTS assay (AID 1671200); further: nearly all actives have a fitted effect of over 50% in size; further: potency means the concentration at half of the fitted maximal effect
Chain of Voltage-gated inwardly rectifying potassium channel KCNH2 (Homo sapiens) (Q12809 whole entry, looked up): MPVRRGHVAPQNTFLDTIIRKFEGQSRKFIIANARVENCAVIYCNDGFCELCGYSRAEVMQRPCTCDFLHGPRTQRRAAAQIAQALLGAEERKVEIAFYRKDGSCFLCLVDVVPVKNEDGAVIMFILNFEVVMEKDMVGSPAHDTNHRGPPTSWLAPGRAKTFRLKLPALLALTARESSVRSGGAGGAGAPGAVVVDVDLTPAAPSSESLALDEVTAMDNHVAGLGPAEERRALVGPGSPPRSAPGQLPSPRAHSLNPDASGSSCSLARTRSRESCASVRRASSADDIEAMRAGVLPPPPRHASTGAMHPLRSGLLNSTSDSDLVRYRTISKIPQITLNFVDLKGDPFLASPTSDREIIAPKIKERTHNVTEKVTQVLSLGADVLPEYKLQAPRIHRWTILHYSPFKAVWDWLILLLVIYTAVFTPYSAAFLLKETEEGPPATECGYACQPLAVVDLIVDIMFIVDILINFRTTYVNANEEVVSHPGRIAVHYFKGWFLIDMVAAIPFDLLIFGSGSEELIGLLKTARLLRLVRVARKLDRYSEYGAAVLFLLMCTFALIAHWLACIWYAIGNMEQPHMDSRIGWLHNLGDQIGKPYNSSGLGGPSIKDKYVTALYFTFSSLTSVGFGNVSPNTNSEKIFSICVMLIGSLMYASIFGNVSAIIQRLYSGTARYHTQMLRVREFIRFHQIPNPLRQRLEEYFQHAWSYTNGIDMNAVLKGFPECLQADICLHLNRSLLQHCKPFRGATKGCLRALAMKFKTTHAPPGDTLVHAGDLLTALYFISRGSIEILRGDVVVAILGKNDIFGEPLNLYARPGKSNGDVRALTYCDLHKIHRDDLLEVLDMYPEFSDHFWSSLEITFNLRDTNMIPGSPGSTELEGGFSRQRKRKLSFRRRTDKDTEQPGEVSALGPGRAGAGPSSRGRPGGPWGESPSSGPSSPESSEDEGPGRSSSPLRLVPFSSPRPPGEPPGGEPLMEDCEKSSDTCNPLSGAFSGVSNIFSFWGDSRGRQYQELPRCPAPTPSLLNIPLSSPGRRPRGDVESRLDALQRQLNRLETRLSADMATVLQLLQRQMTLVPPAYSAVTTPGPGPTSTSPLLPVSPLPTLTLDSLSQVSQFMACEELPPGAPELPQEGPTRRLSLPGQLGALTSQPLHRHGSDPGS
How it was run: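 Read-out: thallium influx as a surrogate for potassium, tracked as fluorescence (480 nm ex/540 nm em) every second for 2 min after Stimulus Buffer addition in dye-loaded hERG-U2OS cells.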

Measured: Potency

O=C(c1ccccc1)C(Cl)Cl
active: [3] 34.7 µM | [9] 68.6 µM | [10] 30.6 µM
not listed: Aromatase (Homo sapiens) | [16] | [17] | [18] | [19]
inactive: all other assays above

Cc1ccc(N(SC(F)(Cl)Cl)S(=O)(=O)N(C)C)cc1
inactive: [2] | [6] | [7] | [17] | [12] | [13] | [14] | [18]
active: Aromatase (Homo sapiens) 3.86 µM | [1] 30.9 µM | [16] 27.3 µM | [3] 4.9 µM | [4] 17.4 µM | [5] 9.77 µM | [9] 4.86 µM | [10] 2.73 µM | [15] 10 µM | [19] 21.9 µM

OCC(c1ccc(Cl)cc1)c1ccc(Cl)cc1
active: Aromatase (Homo sapiens) 30.6 µM | [1] 49 µM | [3] 43.6 µM | [4] 43.6 µM | [10] 24.3 µM | [15] 0.0894 µM | [19] 43.6 µM
not listed: [2] | [5] | [9] | [16]
inactive: all other assays above

CC(c1ccccc1)(c1ccc(O)cc1)c1ccc(O)cc1
active: [1] 49 µM | [9] 68.6 µM | [10] 21.7 µM | [15] 8.94 µM
not listed: [3] | [4] | [6] | Aromatase (Homo sapiens) | [16]
inactive: all other assays above

From PubChem BioAssay (Tox21)
